# Compound activity from PubChem BioAssay.
# Shiga inhibitor: inhibitors of Shiga toxin in Vero cells. Vero cells, Shiga toxin protein synthesis inhibition reporter. inhibition, % at 38.7 µM. 290,000 compounds, 9.2% hits. AID 2315; in the data active means inhibition mostly above about 28%, no sharp cut-off; inactive means mostly below about 43%; further: 0% is about no effect
# Pf growth 96h: P. falciparum growth inhibition at 96 hours. AID 504834. Potency, µM (top dose mostly 28.7 µM), inactives show at the highest dose activity change, negative = inhibition, usual class: inhibitors. P. falciparum luciferase reporter growth, 96 h. 320,000 compounds, 6.9% hits; further: potency means the concentration at half of the fitted maximal effect; on the % scale 0 is the no-effect control and ±100 the full control effect
#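 Infected RBCs, 2% Hct / 0.05% parasitemia final; luciferase-reporter P. falciparum; cpd 96 h, 37 C, 5% CO2; luciferase detection reagent; luminescence.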
# Pf growth 48h: inhibits P. falciparum growth in the first generation, 48 h; Potency, µM (top dose mostly 28.7 µM), inactives show at the highest dose activity change, negative = inhibition, actives largely listed as inhibitors; P. falciparum luciferase growth in erythrocytes, 48 h; AID 504832; 310,000 compounds, 5.9% hits; further: potency means the concentration at half of the fitted maximal effect; on the % scale 0 is the no-effect control and ±100 the full control effect
#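 A one-generation exposure of luciferase-tagged malaria parasites in RPMI 1640/Albumax erythrocyte culture, 37 C and 5% CO2. Inhibition is inferred from decreased luminescence after adding detection reagent.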
# HCV inh: blocks hepatitis C virus; Huh7.5.1 HCVcc-Cre infection, luciferase reporter, 44 h; AID 651820; 340,000 compounds, 3.4% hits; Potency, µM (top dose mostly 41.8 µM), inactives show at the highest dose activity change, negative = inhibition, most hits filed as inhibitors; further: potency means the concentration at half of the fitted maximal effect; on the % scale 0 is the no-effect control and ±100 the full control effect
#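 Compounds are dispensed onto cells plated 4 h earlier at 1,000 per well, with HCVcc-Cre virus (about 0.5 moi) added next. Following 44 h of culture, luminescent signal is measured for 15 sec after 15 min with substrate at room temperature.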
# Cycloheximide cs: counter-screen hit for Shiga toxin inhibitors, cycloheximide | AID 2314 | max response, % | 300,000 compounds, 12% hits | cell reporter, cycloheximide protein synthesis inhibition counterscreen; in the data active means max response mostly above about 13%, no sharp cut-off; inactive means mostly below about 14%; further: read at 38.3 µM for the half of the compounds with a filed dose; 0% is about no effect
# HCMV inh: human cytomegalovirus inhibition; 410,000 compounds, 4.5% hits; HFF cells, HCMV-luciferase reporter, 72 h; active compounds read low; activity change, negative = inhibition, % at 57.5 µM; in the data active means activity change below about -60%; inconclusive means no clear call, values can overlap the other calls; inactive means above about -39%; further: on the % scale 0 is the no-effect control and ±100 the full control effect
#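 Steps: HFFs plated, 16 h 37C; compounds added; HCMV-luciferase added to MOI 1 PFU/cell; 72 h 37C; OneGlo reagent, 5 min room temperature; luminescence read, normalized to controls.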
# Starred values were filed as active, the others as inactive; ? = inconclusive; / = no result shown; [ ] = another dose, or the depositor's remark. Sampled rows, rich in hits. Any-hit rate of the full collection: about 21%. Unless noted, the call rests on the fitted dose curve; in most records, active means well fitted inhibition curve with a large enough effect; inconclusive means small, poorly fitted or top-dose-only effect, or another doubt; inactive means no such curve, though single readings can be large or run the other way.
SMILES,Shiga inhibitor,Pf growth 96h,Pf growth 48h,HCV inh,Cycloheximide cs,HCMV inh
CN(C)S(=O)(=O)Oc1cccc(C(=O)Nc2cccc(Cl)c2)c1,66.5*,95.7%,153.8%,8.91µM*,38.1*,-29.0
CN(c1ccccc1)S(=O)(=O)c1cccc(NC(=O)c2cc3ccccc3oc2=O)c1,66.1*,?,12.1%,6.0%,60.8*,-33.4
CCOc1ccccc1Oc1c(C)oc2c(CN3CCN(CCO)CC3)c(O)ccc2c1=O,17.0,?,4.5%,13.4%,5.8,17.9
Cc1nc(NC(=O)c2ccccc2)sc1Cc1ccc2c(c1)OCO2,24.6*,-85.2%,0.0%,?,67.6*,2.7
Cc1cc(/C=C2/C(=N)N3C(c4ccccc4)=CSC3=NC2=O)c(C)n1-c1ccc(Cl)cc1,/,/,/,-11.3%,/,-12.4
CCN(CC)S(=O)(=O)c1ccc(N2CCOCC2)c(NC(=O)c2ccc(NC(C)=O)cc2)c1,-8.0,?,?,?,0.8,-30.7
C=CCn1c(SCC(=O)NC2CCCC2)nnc1-c1cccnc1,22.9,-14.4%,-7.2%,10.0%,-1.8,21.7
C=CCOc1ccccc1CN1CCN(CCc2ccccc2)C(CCO)C1 (centres undefined),-4.1,?,?,-10.8%,-4.1,24.4
N#Cc1ccccc1Cn1c(SCC(=O)Nc2ccc(F)cc2)nc2ccccc21,/,/,/,/,/,-10.9
CCOc1ccc(N(CC(=O)NCCc2ccccc2)S(=O)(=O)c2ccccc2)cc1,-4.0,-0.3%,?,13.9%,-2.2,-28.3
Cc1ccc(C)c(NC(=O)CCN2CCc3ccccc3C2)c1,-10.7,0.0%,13.1µM*,2.5%,-4.8,-24.8
CC(C)C[C@H](NC(=O)c1nc[nH]c1C(=O)N[C@@H](CCCCNC(=O)OC(C)(C)C)C(=O)OC(C)(C)C)C(=O)OCc1ccccc1,7.1,3.29µM*,?,?,7.6,-8.6
CCc1c(C)sc(NC(=O)C2CCCO2)c1C#N (centres undefined),18.8,34.1%,50.3%,?,16.8*,70.3
CSc1nc(N)c2c3c(sc2n1)COC(C(C)C)C3 (centres undefined),-5.6,5.22µM*,/,-7.0%,-1.9,-9.2
Cc1nn(C)cc1CN(C)C(=O)c1nn2c(c1Br)NC(c1cccs1)CC2C(F)(F)F (centres undefined),-14.1,5.22µM*,13.1µM*,-18.5%,-3.6,-31.4
CC(=O)CSc1ccc(-c2nc3cc(C)c(C)cc3[nH]2)cn1,2.0,33.5%,-2.8%,?,-2.1,-99.6*
CCOc1ccc(S(=O)(=O)N(CC)CC(=O)NC2CCS(=O)(=O)C2)cc1 (centres undefined),/,-1.6%,-6.0%,3.6%,/,-2.8
Cc1ccc(C(=O)OCC(=O)N2CCC(C)CC2)cc1S(=O)(=O)N1CCOCC1,/,/,/,/,/,22.5
Cc1ccc(CN2CCSc3ccc(C(=O)NCCc4ccccc4)cc32)cc1,/,/,/,/,/,70.0
Cc1ccc(OCc2cc(C(=O)N3CCc4sccc4C3)no2)cc1C,13.9,?,10.6%,9.1%,17.3,/
CC(C)(CC(=O)O)CC(=O)NCc1c(Cl)cccc1Oc1ccccc1,-12.5,53.5%,13.4%,6.3%,-2.1,17.9
CCOc1ccccc1NC(=O)c1ccc(CN2CCc3ccccc3C2)cc1,-9.6,?,-6.8%,?,-3.8,1.0
Cc1cccn2c(=O)c(C(=O)NCCCN3CC(C)CC(C)C3)c(O)nc12 (centres undefined),/,0.828µM*,2.08µM*,11.6%,/,0.6
CCCN1C(=O)/C(=C/c2c(NCCCOC(C)C)nc3c(C)cccn3c2=O)SC1=S,17.6,37.2%,?,7.1%,1.9,/
CC(C)(C)c1ccc(C(=O)Nc2cccc(-n3cnnn3)c2)cc1,34.1*,?,27.8%,?,24.3*,48.7
SMILES,Shiga inhibitor,Pf growth 96h,Pf growth 48h,HCV inh,Cycloheximide cs,HCMV inh
O=C(CCc1ccccc1)Nc1ccc2c(c1)C(=O)OC2,28.9,56.7%,-1.1%,-13.0%,10.4*,/
CC(=O)Nc1ccc(NC2=CC(=O)c3ccccc3C2=O)cc1,110.8*,0.586µM*,?,2.4%,54.9*,37.9
c1ccc(C2=NNC(c3ccccn3)=NN2)nc1,70.5*,?,-51.3%[0.00184 µM],6.6%,33.1*,-30.4
Cc1ccc(-c2cc(C(F)(F)F)nc(SCC(=O)c3cccc([N+](=O)[O-])c3)n2)cc1,-3.7,13.1µM*,?,?,-3.1,-34.1
Cc1ccc(S(=O)(=O)CCC(=O)Nc2ccc3nc(C)sc3c2)cc1,-3.8,-6.2%,-5.1%,-1.9%,3.8,-31.7
COc1ccc(CCNC(=O)c2cc(-c3ccc(C)cc3)nc3n[nH]c(-c4ccc(F)cc4)c23)cc1OC,/,/,/,/,/,-21.4
C[C@H](CO)N1C[C@H](C)[C@@H](CN(C)S(=O)(=O)c2ccc(F)cc2)Oc2ccc(NS(=O)(=O)c3ccccc3)cc2C1=O,/,/,/,1.6%,/,-37.2
CC(C)(CNC(=O)c1ccc(NS(=O)(=O)c2ccc(Br)cc2)cc1)N1CCOCC1,/,-9.9%,-9.1%,-4.2%,/,-12.3
CC(CCc1ccco1)NC(=O)Nc1cccc(F)c1 (centres undefined),16.0,?,-8.9%,-25.1%,20.5*,-27.8
CCn1c(=O)c2cc(C(=O)NCCCN3CCN(c4ccc(F)cc4)CC3)sc2c2ccccc21,/,/,/,/,/,20.0
COc1ccc(N2C(=O)c3ccc(NC(C)=O)cc3C2=O)cc1,-6.4,3.3%,24.9%,9.2%,8.4,23.1
Fc1ccc(-c2cn3cc(Cc4ccc(Cl)cc4)sc3n2)cc1,/,/,/,/,/,87.7
COc1c(O)c(=O)n2c3ccccc3c3ccnc1c32,/,?,10.4µM*,16.7%,/,33.1
O=C(O)C1CC=CCC1C(=O)Nc1ccc2c(c1)OCCO2 (centres undefined),36.2*,42.9%,89.6%,4.4%,60.8*,?
Cc1cc(Nc2ccc(Cl)cc2)nc(N)n1,63.1*,2.62µM*,?,-5.1%,68.3*,51.4
COc1cccc(C2C(C(=O)/C=C/c3ccco3)=C(O)C(=O)N2CCN2CCOCC2)c1 (centres undefined),-10.7,8.7%,-2.9%,-3.1%,-14.0,-0.4
Cc1cc(C)cc(OCC(=O)Nc2c(C)ccc3nsnc23)c1,/,/,/,/,/,-10.5
COc1ccccc1C(=O)NC(=O)CSc1nnc(C)s1,15.7,14.7%,0.0%,5.6%,-0.9,-4.0
Cc1ccccc1Oc1nc2c(C)cccn2c(=O)c1/C=C(\C#N)C(=O)NC1CCS(=O)(=O)C1 (centres undefined),8.6,11.7µM*,5.86µM*,-22.1%,-1.0,85.4
CCOc1ccc(-c2nc(S(=O)(=O)c3ccccc3)c(N3CCC(C(N)=O)CC3)o2)cc1,-4.8,14.7µM*,?,10.8%,-1.1,5.5
CCCCCSc1nc2sc3c(c2c(=O)n1-c1ccccc1)CCN(C(C)=O)C3,/,/,/,/,/,-5.8
